Test [1] addresses T1, Aurora kinase A (Homo sapiens) (UniProt O14965).
T1 sequence (whole entry): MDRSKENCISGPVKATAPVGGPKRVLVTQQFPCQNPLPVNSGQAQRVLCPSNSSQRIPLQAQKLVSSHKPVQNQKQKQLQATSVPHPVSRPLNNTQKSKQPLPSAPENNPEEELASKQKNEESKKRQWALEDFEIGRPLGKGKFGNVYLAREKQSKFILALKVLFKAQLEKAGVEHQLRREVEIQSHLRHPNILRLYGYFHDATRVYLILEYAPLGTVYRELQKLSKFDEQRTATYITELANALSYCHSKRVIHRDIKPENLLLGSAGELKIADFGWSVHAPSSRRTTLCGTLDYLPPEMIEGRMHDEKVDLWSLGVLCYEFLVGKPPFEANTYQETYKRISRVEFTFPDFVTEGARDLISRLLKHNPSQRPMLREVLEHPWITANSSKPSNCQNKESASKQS
To be noted: at 1 µM.

The target in test [2] is Aurora kinase B (Homo sapiens) (UniProt Q96GD4). Conditions: at 0.1 µM.
Aurora kinase B (Homo sapiens), sequence (Q96GD4 whole entry): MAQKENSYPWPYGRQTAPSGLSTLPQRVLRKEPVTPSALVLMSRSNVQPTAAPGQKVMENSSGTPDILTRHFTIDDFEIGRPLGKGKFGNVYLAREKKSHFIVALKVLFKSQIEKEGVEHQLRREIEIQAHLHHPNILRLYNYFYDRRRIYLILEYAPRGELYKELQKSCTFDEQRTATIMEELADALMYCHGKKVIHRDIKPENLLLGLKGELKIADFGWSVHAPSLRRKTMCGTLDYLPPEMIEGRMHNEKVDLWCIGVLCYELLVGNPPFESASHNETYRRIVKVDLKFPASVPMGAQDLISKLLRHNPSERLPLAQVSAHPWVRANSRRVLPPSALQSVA
For test [3] the target is unchanged. Conditions: at 1 µM.
Test [4] has as its target T2, Aurora kinase C (Homo sapiens) (UniProt Q9UQB9).
T2 sequence (whole entry): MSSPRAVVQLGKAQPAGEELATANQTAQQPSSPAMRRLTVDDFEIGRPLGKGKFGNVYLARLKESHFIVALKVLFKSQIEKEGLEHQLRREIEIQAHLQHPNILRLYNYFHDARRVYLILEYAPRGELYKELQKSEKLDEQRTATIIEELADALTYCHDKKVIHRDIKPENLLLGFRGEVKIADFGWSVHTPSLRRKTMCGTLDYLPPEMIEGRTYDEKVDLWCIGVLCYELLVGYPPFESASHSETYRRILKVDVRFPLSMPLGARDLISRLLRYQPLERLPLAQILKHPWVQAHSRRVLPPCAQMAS
To be noted: at 0.1 µM.

Test [5] deals with T2, Aurora kinase C (Homo sapiens). To be noted: at 1 µM.
Test [6] has as its target Serine/threonine-protein kinase 10 (Homo sapiens) (UniProt O94804). Conditions: at 0.1 µM.
The target is the same in test [7]. To be noted: at 1 µM.
Test [8] concerns the target T3, Mitogen-activated protein kinase kinase kinase kinase 2 (Homo sapiens) (UniProt Q12851).
T3 sequence (whole entry): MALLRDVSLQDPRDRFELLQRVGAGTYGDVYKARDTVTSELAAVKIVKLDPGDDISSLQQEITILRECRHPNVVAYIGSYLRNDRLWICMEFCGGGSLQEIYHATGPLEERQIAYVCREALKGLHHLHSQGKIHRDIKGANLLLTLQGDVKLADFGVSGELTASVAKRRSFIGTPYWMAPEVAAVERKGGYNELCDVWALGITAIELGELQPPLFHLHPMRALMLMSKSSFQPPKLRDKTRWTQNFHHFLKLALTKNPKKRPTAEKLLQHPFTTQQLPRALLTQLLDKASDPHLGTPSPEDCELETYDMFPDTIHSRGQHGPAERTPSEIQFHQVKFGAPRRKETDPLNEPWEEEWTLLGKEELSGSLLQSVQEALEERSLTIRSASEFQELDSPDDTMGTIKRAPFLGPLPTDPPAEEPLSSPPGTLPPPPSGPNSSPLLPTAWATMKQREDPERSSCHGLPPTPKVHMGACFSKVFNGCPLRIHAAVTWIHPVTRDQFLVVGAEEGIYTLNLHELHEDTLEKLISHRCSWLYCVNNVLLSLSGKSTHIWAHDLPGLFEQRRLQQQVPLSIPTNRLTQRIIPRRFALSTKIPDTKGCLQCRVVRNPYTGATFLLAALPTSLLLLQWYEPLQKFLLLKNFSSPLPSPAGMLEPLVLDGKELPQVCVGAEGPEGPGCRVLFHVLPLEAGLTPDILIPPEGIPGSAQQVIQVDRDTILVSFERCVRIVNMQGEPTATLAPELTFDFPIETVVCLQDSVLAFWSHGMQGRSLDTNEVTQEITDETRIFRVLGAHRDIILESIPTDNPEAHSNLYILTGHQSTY
To be noted: at 0.1 µM.

The target of test [9] is T3, Mitogen-activated protein kinase kinase kinase kinase 2 (Homo sapiens). Conditions: at 1 µM.
In test [10] the target is Mitogen-activated protein kinase kinase kinase kinase 4 (Homo sapiens) (UniProt O95819). Conditions: at 0.1 µM.
Mitogen-activated protein kinase kinase kinase kinase 4 (Homo sapiens), sequence (O95819 2-1239 limits assumed): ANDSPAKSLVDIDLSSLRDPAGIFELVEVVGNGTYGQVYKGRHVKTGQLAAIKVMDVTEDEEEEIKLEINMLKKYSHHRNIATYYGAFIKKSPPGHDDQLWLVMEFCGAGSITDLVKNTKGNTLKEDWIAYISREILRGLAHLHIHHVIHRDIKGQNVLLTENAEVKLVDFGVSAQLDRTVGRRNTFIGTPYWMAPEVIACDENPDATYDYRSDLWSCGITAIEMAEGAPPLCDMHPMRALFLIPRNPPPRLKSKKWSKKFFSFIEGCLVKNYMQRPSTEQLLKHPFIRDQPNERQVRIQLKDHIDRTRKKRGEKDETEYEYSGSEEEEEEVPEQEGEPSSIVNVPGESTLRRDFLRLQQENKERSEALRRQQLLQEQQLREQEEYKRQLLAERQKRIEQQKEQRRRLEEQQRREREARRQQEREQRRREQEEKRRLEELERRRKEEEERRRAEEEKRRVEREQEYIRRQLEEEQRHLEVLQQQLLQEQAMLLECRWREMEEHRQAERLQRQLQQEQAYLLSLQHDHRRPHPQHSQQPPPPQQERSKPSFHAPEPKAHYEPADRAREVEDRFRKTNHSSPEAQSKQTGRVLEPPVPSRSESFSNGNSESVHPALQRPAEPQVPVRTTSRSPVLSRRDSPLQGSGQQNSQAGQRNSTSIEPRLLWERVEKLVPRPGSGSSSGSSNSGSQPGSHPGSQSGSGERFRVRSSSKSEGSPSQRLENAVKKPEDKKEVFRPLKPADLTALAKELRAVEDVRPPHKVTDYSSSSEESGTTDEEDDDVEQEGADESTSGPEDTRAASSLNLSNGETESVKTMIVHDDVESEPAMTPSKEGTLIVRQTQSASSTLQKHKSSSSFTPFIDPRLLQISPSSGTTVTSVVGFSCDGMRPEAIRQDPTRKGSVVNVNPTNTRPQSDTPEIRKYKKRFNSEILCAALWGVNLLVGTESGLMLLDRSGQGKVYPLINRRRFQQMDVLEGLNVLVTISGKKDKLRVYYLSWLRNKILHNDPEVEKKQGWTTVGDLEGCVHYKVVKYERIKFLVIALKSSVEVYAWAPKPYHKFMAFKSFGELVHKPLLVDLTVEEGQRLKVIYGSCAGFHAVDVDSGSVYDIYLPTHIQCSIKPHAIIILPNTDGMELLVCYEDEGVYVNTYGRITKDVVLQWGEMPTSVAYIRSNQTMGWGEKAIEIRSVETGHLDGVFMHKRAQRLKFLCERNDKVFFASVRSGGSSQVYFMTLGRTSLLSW
For test [11] the target is unchanged. Conditions: at 1 µM.
Test [12] concerns the target Dual specificity mitogen-activated protein kinase kinase 1 (Homo sapiens) (UniProt Q02750). Conditions: at 0.1 µM.
Test [13] shares this target. Conditions: at 1 µM.
For test [14], the target named is Misshapen-like kinase 1 (Homo sapiens) (UniProt Q8N4C8). Conditions: at 0.1 µM.
Misshapen-like kinase 1 (Homo sapiens), sequence (Q8N4C8 whole entry, looked up): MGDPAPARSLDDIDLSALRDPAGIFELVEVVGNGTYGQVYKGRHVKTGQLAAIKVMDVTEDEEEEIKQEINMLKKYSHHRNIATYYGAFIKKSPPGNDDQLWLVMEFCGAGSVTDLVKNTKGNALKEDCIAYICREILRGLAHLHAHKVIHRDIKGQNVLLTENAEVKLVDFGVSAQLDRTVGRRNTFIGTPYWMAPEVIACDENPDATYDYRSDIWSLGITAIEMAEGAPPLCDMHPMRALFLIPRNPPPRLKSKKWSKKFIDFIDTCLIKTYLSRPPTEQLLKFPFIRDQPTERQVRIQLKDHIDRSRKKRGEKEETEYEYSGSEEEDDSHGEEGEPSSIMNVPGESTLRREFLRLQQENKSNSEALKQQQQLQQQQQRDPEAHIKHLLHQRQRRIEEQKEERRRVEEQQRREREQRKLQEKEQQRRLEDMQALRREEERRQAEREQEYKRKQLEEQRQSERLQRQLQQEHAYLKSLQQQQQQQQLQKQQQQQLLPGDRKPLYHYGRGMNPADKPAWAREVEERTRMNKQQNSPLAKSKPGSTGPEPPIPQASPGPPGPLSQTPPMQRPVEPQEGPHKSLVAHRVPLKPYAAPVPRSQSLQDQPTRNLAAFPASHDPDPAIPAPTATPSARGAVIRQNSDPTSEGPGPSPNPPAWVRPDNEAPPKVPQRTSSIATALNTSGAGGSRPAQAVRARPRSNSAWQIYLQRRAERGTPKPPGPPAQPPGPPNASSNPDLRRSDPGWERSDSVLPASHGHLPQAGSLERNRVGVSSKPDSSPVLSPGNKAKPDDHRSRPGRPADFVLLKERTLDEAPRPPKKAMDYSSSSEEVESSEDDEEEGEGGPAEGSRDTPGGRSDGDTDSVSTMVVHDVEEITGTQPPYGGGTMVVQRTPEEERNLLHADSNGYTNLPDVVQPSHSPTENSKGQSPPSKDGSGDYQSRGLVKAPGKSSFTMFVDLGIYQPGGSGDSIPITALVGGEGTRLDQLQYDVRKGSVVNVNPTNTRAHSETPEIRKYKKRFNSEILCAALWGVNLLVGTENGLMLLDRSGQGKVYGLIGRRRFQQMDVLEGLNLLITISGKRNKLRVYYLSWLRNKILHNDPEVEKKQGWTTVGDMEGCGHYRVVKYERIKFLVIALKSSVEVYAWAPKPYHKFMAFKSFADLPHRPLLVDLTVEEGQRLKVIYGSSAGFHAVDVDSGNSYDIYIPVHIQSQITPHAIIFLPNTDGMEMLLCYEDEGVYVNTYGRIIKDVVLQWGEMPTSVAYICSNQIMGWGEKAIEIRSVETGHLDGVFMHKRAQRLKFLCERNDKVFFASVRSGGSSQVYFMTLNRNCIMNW
For test [15] the target is unchanged. To be noted: at 1 µM.
Test [16] addresses T4, Serine/threonine-protein kinase 4 (Homo sapiens) (UniProt Q13043).
T4 sequence (whole entry): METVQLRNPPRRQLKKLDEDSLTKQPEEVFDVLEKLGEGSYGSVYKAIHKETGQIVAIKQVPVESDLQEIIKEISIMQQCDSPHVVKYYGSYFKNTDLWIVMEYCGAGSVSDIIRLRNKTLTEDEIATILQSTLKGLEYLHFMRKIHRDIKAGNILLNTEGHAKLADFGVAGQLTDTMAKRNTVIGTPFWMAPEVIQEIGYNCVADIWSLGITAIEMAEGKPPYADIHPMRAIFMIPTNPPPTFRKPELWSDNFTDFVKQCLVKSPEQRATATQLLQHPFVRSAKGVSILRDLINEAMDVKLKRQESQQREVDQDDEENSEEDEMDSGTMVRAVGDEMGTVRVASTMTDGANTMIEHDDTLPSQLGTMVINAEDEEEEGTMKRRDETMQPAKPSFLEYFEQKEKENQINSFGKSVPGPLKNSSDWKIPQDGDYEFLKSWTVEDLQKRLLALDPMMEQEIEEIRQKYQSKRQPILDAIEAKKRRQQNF
Conditions: at 0.1 µM.

In test [17] the target is T4, Serine/threonine-protein kinase 4 (Homo sapiens). Conditions: at 1 µM.
Test [18] concerns the target T5, Serine/threonine-protein kinase 3 (Homo sapiens) (UniProt Q13188).
T5 sequence (whole entry): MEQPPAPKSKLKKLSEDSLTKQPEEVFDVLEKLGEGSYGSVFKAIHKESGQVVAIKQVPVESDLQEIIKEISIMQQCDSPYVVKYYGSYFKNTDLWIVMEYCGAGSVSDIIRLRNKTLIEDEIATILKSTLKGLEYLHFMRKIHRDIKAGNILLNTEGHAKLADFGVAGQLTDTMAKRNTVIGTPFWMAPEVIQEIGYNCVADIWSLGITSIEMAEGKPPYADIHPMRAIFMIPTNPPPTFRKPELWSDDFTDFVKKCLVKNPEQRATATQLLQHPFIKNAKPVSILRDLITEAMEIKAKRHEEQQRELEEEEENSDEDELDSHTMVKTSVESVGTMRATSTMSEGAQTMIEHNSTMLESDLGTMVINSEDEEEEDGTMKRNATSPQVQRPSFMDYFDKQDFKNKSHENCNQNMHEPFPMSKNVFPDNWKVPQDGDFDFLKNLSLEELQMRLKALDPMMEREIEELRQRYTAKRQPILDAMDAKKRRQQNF
To be noted: at 0.1 µM.

In test [19] the target is T5, Serine/threonine-protein kinase 3 (Homo sapiens). To be noted: at 1 µM.
Test [20] addresses Serine/threonine-protein kinase 26 (Homo sapiens) (UniProt Q9P289). Conditions: at 0.1 µM.

Dual specificity mitogen-activated protein kinase kinase 1 (Homo sapiens), sequence (Q02750 whole entry): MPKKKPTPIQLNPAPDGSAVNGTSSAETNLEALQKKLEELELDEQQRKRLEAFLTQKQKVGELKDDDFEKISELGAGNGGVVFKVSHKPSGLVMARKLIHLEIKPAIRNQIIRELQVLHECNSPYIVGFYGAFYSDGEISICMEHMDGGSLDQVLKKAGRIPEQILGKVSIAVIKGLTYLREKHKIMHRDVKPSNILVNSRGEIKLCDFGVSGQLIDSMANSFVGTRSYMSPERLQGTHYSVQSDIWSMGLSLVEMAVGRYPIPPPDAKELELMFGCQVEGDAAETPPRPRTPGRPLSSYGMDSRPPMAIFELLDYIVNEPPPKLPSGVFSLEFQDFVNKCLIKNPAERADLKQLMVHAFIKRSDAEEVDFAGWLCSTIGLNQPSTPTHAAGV
Serine/threonine-protein kinase 26 (Homo sapiens), sequence (Q9P289 2-416 limits assumed): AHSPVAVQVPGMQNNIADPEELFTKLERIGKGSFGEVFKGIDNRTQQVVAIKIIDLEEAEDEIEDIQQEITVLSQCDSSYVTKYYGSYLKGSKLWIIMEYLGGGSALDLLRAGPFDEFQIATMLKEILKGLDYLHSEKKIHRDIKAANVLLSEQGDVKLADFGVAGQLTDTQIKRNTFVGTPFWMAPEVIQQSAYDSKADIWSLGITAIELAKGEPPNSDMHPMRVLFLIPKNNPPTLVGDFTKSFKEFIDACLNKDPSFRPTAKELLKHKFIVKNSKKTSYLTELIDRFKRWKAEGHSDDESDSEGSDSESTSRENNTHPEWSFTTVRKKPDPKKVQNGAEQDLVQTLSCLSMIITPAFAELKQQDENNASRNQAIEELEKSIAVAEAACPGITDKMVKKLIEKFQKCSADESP
Serine/threonine-protein kinase 10 (Homo sapiens), sequence (O94804 whole entry, looked up): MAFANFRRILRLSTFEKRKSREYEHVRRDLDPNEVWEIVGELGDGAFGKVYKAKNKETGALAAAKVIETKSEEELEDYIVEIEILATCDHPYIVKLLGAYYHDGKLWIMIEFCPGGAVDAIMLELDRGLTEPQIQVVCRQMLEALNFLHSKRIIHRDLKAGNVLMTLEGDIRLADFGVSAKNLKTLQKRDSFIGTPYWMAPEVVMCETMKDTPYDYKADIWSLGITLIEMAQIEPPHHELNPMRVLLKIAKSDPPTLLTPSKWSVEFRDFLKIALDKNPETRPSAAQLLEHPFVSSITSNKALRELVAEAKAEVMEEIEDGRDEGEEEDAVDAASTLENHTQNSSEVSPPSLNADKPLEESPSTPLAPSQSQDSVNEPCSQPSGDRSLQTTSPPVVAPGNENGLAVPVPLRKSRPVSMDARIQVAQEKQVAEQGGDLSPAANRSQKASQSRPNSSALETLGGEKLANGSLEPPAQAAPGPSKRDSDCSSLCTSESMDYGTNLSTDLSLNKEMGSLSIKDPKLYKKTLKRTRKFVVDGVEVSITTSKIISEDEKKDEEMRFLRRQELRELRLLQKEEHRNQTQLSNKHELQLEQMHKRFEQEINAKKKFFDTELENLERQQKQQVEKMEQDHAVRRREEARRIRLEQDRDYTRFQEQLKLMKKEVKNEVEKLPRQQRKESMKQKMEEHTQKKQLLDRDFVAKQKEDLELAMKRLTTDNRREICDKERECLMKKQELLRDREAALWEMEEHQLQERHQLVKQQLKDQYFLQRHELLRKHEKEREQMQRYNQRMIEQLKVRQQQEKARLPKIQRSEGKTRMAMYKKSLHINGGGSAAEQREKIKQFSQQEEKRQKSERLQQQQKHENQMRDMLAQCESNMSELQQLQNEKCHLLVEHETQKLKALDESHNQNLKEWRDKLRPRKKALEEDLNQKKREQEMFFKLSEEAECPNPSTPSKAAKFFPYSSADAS

With `CS(=O)(=O)Nc1ccc(N/C=C2\C(=O)Nc3ccccc32)cc1`, the inhibition in [1] is 47.6%; in test [2], 7.77%; in test [3], 43%; in test [4], 6.66%; in [5] it was 61.1%; in test [6], -2.57%. Also, the inhibition is 0.71% in [7]; 2.65% in [8]; 18.6% in test [9]; 18.1% in [10]; 73% in test [11]; -3.18% in test [12]. Besides, the inhibition in [13] was -0.2%; in test [14], 11.8%; in test [15] it was 63.8%; in [16], 6.72%; in test [17], 51.9%; in test [18] it was -0.42%. Further, the inhibition was 24.6% in test [19] and 0.42% in [20].
In the case of `CCn1c(-c2nonc2N)nc2c(C#CC(C)(C)O)nc(OC[C@@H](N)c3ccccc3)cc21`, the inhibition in [1] was 11.7%; in [2] it was 2.1%; in [3] it was 7.36%; in [4], 4.3%; in test [5] it was -0.02%; in [6] it was -0.81%. Besides, the inhibition in test [7] is 7.62%; in test [8], 0.61%; in [9], 8.96%; in [10], 1.21%; in test [11], 14.1%; in test [12], -0.93%. Further, the inhibition in test [13] was 3.8%; in test [14] it was -1.26%; in test [15], 9.85%; in test [16] it was -2.01%; in [17], 15.2%; in [18], -1.88%. Moreover, the inhibition in test [19] amounted to 11.8%; in test [20], 1.4%.
Take `CCn1c(-c2nonc2N)nc2cncc(C(=O)N3CC[C@H](N)C3)c21`: the inhibition in test [1] was 3.21%; in [2], 2.84%; in test [3], 6.38%; in [4], 1.58%; in test [5], -2.29%; in test [6], 4.37%. The inhibition in [7] was 12%; in test [8], 0.43%; in [9] it was 2.34%; in test [10], 5.42%; in [11], 5.7%; in test [12] it was 6.85%. Further, the inhibition in test [13] was 6.13%; in test [14] it was 7.01%; in test [15], 6.82%; in test [16] it was 3.69%; in test [17] it was 4.11%; in test [18] it was 4.28%. Besides, the inhibition was 4.87% in test [19] and -0.5% in test [20].
`NCc1ccc(-c2nc(-c3ccc(Cl)c(O)c3)c(-c3ccncc3)[nH]2)cc1`: the inhibition worked out at 9.73% in test [1]; 1.17% in [2]; 6.56% in test [3]; 1.89% in test [4]; 5.03% in test [5]; 1.42% in test [6]. For the same molecule, the inhibition in test [7] worked out at 23.7%; in test [8] it was 3.14%; in test [9], 4.41%; in [10], 4.02%; in test [11] it was 17.2%; in [12], 0.8%. The inhibition in test [13] is 2.23%; in [14], 4.99%; in [15], 14.1%; in [16], 0.18%; in [17], 0.25%; in [18], -1%. For the same molecule, the results for the inhibition in [19] and in test [20] were -1.23% and 0.12%, respectively.
For the molecule `COc1ccc(-c2ccncc2)cc1C(N)=O`, the inhibition in test [1] is 4.17%; in test [2], 5.11%; in [3] it was 7.24%; in [4], 1.6%; in test [5], 5.22%; in [6] it was 8.76%. The inhibition turned out to be 12.9% in test [7]; 0.72% in test [8]; 3.34% in test [9]; 4.28% in test [10]; 11.4% in [11]; 4.89% in [12]. Moreover, the inhibition in test [13] was determined as 4.05%; in [14], 6.61%; in test [15] it was 8.92%; in [16] it was 3.27%; in test [17], 7.82%; in [18], 4.87%. Besides, the inhibition is 6.68% in [19] and -1.91% in test [20].
With `NC(=O)c1cccc(Nc2nccc(Nc3cccc4[nH]ncc34)n2)c1`, the inhibition in test [1] was 96.8%; in test [2] it was 24.5%; in [3] it was 73.7%; in test [4], 39.2%; in test [5], 100%; in test [6], -1.55%. Also, the inhibition was 31.9% in test [7]; 2.55% in test [8]; 24.3% in [9]; 2.67% in test [10]; 39.2% in test [11]; -4% in test [12]. The inhibition in test [13] was 0.69%; in test [14] it was 0.64%; in test [15] it was 29%; in test [16] it was -3.17%; in test [17] it was 13.3%; in test [18] it was -4.57%. Also, the inhibition in test [19] is 6.87%; in test [20], -0.32%.
On to `[O-][S+]1CCN(Cc2ccc(-c3ccc4ncnc(Nc5ccc(OCc6ccccc6)c(F)c5)c4c3)o2)CC1`, for which the inhibition is 5.78% in test [1]; 1.65% in test [2]; 4.29% in test [3]; 0.94% in test [4]; 7.34% in test [5]; 2.71% in [6]. Besides, the inhibition in [7] is 6.62%; in [8], 0.36%; in test [9], 1.57%; in test [10] it was 3.5%; in test [11] it was -0.28%; in test [12], 2.4%. The inhibition was found to be 3.03% in test [13]; 4.17% in test [14]; 1.42% in test [15]; 2.61% in test [16]; 2.36% in [17]; 2.82% in test [18]. Besides, the inhibition in test [19] was 3.06%; in [20], -0.81%.

As usually defined, the inhibition is the change of the read-out against control, counted positive when it falls.

The values are drawn from ChEMBL document CHEMBL1961873, “Compounds: GSK PKIS; Assays: Nanosyn kinase panel” (2012).
